Among the data in PubChem BioAssay AID1117319 (Southern Research Institute, 2015) are inhibition values, retold here.

“And” between values parts separate entries of the source, which are not always exact repeats. Equal values may be shown once. Screen size: about 260,000 compounds; about 1,500 (0.58%) were called active. Another 5% or so got no clear call; they are omitted.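 Rule for the calls: active = inhibition above a set limit at one or more doses, reproduced on every date tested; inconclusive = results disagree between test dates, or hit never tested in dose response; inactive = the rest.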 A selection follows. Potency and affinity values are given separately.

Broadly, the inhibition is the change of the read-out against control, counted positive when it falls.

This experiment deals with Virion infectivity factor (Human immunodeficiency virus type 1 group M subtype B (isolate BH10)) + Virion infectivity factor (Human immunodeficiency virus type 1 group M subtype B (isolate BRU/LAI)) + Virion infectivity factor (Human immunodeficiency virus type 1 group M subtype B (isolate PCV12)) + Virion infectivity factor (Human immunodeficiency virus type 1 group M subtype B (isolate HXB2)) + DNA dC->dU-editing enzyme APOBEC-3G (Homo sapiens) (UniProt P69720+P69721+P69722+P69723+Q9HC16). Put plainly: HIV-1 Vif–A3G interaction blockers – biochemical, TR-FRET, GST-Vif 1-94, biotin-A3G peptide, dose response retest, primary screen (AID 1117319).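 Note: Vif residues 1-94 fused to GST binding biotinylated APOBEC3G peptide 110-148; 0% = full assay without inhibitor and 100% = GST in place of GST-Vif.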 The following applies: TR-FRET GST-Vif / biotin-A3G peptide binding; active compounds read high.
`CC(Oc1ccccc1F)C(=O)/C=C/N(C)C` (stereo not drawn): the inhibition was 5.44% (inactive). In the case of `O=C(Nc1ccc(Oc2ccccc2)nc1)C1CCCCN1Cc1ccco1` (stereo not drawn), the inhibition was 9.99% (inactive). Take `O=C(Nc1cccnc1)c1ccc(S(=O)(=O)c2ccccc2)cc1`: the inhibition was -0.77% (inactive).

On to `O=C(NCc1ccccc1)C(=O)NCC1OCCCN1S(=O)(=O)c1cccs1` (stereo not drawn), for which the inhibition was -3.27% (inactive). Then `NC(=O)Nn1c(CCC(=O)O)ccc1-c1ccc(F)cc1`, with 4.46% (inactive); and `NC(=O)Nn1c(CCC(=O)O)ccc1-c1ccc(Cl)cc1`, with 3.68% (inactive); and `Cc1nc(-c2cc(C#N)c(Sc3cccc(C(F)(F)F)c3)nc2C)cs1`, with -11.1% (inactive). Regarding `COCCN(C(=O)COC(=O)c1cc2ccccc2cc1O)c1c(N)n(Cc2ccccc2)c(=O)[nH]c1=O`, the inhibition was 0.53% (inactive).

On to `CCOc1ccc(C(=O)Nc2ccc(N3CCCC3)cc2)cc1`, for which the inhibition is -1.32% (inactive).

As to `CCOc1c(Cl)cc(CNc2ccc(N3CCCC3)cc2)cc1OC`, the inhibition is -0.34% (inactive). Then `Cc1ccc2cc(CN(CCN(C)C)C(=S)Nc3ccccc3)c(=O)[nH]c2c1C`, with 17% (inactive). Then `CCOc1ccc(C2CC(=O)NC(SC)=C2C#N)cc1` (stereo not drawn), with -1.81% (inactive); and `CS/C(=N\S(=O)(=O)c1cccs1)Nc1ccc(Cl)cc1`, with 3.6% (inactive). Then `COc1ccc(OC)c(C2C(C(=O)Nc3ccccc3OC)=C(C)Nc3nc(CCCO)nn32)c1` (stereo not drawn), with 18.4% (inactive); and `COc1ccc(C2C(C(=O)Nc3ccc(F)cc3)=C(C)Nc3nc(CCCO)nn32)cc1` (stereo not drawn), with -0.37% (inactive).

Regarding `Nc1ccc(C(=O)N(CCO)CCO)cc1`, the inhibition was 2.26% (inactive). Then `OCCN(CCO)c1ccc2ccccc2c1`, with 9.83% (inactive); and `CN(CC(=O)Nc1ccc(F)cc1)C(=O)C1CCCC1`, with -2.12% (inactive); and `O=c1c2c3c(sc2n(CCN2CCCCC2)c(=O)n1Cc1ccco1)CCCCC3`, with 30.5% (inactive).

In the case of `O=C(Cn1c(=O)n(Cc2ccco2)c(=O)c2c3c(sc21)CCCC3)Nc1ccccc1`, the inhibition is -1.14% (inactive). On to `FC(F)(F)c1cnc(Oc2ccc(-c3nnco3)cc2)c(Cl)c1`, for which the inhibition is -4.28% (inactive). Then `Oc1ccc(Br)cc1/C=N/n1c(COc2ccccc2)n[nH]c1=S`, with 23.7% (inactive); and `Cc1ccc(S(=O)(=O)Cc2ccc(C(=O)NCc3cccs3)o2)cc1`, with 2.29% (inactive).

Turning to `CSc1ccccc1NC(=O)c1cccnc1`, the inhibition is -0.88% (inactive). Then `CN=c1scc(C)n1/N=C/c1cc(Br)c(O)c(Br)c1`, with 27.7% (inactive); and `CN=c1scc(C)n1/N=C/c1ccc(O)cc1`, with 3.18% (inactive). Then `CCN=c1scc(C)n1/N=C/c1ccsc1`, with 24.1% (inactive); and `CN=c1scc(C)n1/N=C/c1ccc(O)cc1O`, with 6.79% (inactive). Then `CCN=c1scc(C)n1/N=C/c1cc(Br)c(O)c(OC)c1`, with 10.6% (inactive).

As to `C=C(C)CN=c1scc(C)n1/N=C/c1ccco1`, the inhibition was 7.84% (inactive). Then `O=C(Oc1coc(CSc2ncccn2)cc1=O)c1cccc([N+](=O)[O-])c1`, with -1.78% (inactive); and `O=C(Cc1ccccc1[N+](=O)[O-])NCC(=O)c1ccc2c(c1)OCO2`, with -9.24% (inactive); and `CC(CCc1ccccc1)N(C)CC(O)c1cccc([N+](=O)[O-])c1` (stereo not drawn), with -11.1% (inactive). Then `Nc1ccn([C@@H]2O[C@H](CNCc3cccc(OC4CCCC4)c3)[C@@H](O)[C@H]2O)c(=O)n1`, with 3.81% (inactive); and `COc1ccc([C@@H]2C[C@@H](c3ccccc3)Oc3cc(OC)cc(OC)c32)cc1`, with -2.19% (inactive). Then `Clc1ccc(OCCCc2nc(-c3cccnc3)no2)c(Cl)c1`, with 21.6% (inactive); and `N#Cc1c(N2CCN(c3ccc(F)cc3)CC2)nc(N)c2c(N)nc3c(c12)CC(=O)N3C1CC1`, with 1.08% (inactive); and `CC(C)c1ccc(-c2nc(N3CCCCC3)[nH]c(=O)c2C#N)cc1`, with -2.18% (inactive). For `CN(CCC#N)C(=O)COC(=O)c1ccc(Cl)cc1O`, the inhibition is 6.5% (inactive).

In the case of `COc1ccc(-n2nnnc2-c2cnc3cc4c(cc3c2C)OCO4)cc1`, the inhibition is 2.05% (inactive). Then `CCCCNC(=O)Cn1c2c(c(-c3ccccc3Cl)cc1=O)CCC2`, with 11.2% (inactive); and `O=C(Cn1c2c(c(-c3ccccc3Cl)cc1=O)CCC2)NCCCN1CCOCC1`, with 22.2% (inactive). Then `CC(=O)c1ccc(NC(=S)N2CCCC(C(F)(F)F)C2)cc1` (stereo not drawn), with -3.97% (inactive); and `Cc1ccc(C2C3=C(CCCC3=O)Nc3[nH]c(=S)[nH]c(=O)c32)cc1` (stereo not drawn), with 15.3% (inactive). For the molecule `COC(=O)C1=C(C)Nc2[nH]c(=S)[nH]c(=O)c2C1c1ccc(O)cc1` (stereo not drawn), the inhibition was -3.71% (inactive). Then `COc1ccc(Nc2ccc([N+](=O)[O-])cc2[N+](=O)[O-])cc1`, with -7.01% (inactive). Then `O=C(NC(=O)c1ccccc1)NC1(C(F)(F)F)OCCO1`, with -4.29% (inactive); and `O=C(NCC1CCCO1)C(c1cccnc1)N(C(=O)Cc1cccs1)c1ccccc1` (stereo not drawn), with 28.6% (inactive). Then `COc1ccc2c(c1)C(=O)N(c1ccc(C)cc1)C(=O)C2`, with 1.47% (inactive); and `Cc1ccc2c(c1)CC1(CN2C)C(=O)OC(C)(C)OC1=O`, with 24.2% (inactive). `CCc1ccc(N2C(=O)C3ON(c4ccccc4)C(c4ccco4)C3C2=O)cc1` (stereo not drawn): the inhibition was -3.31% (inactive).

In the case of `CCOC(=O)C1=C(C)N(c2ccc(OCC)cc2)C(=O)/C1=C\c1ccco1`, the inhibition is 10.7% (inactive). Then `Cc1ccc(CC2S/C(=N/N=C/c3ccco3)NC2=O)cc1` (stereo not drawn), with 4.38% (inactive); and `Cc1n[nH]c(=O)n1-c1ccc(C(C)C)cc1`, with -7.48% (inactive); and `CC1=NN(c2ccccc2)C(=O)/C1=C/C=C/c1ccccc1`, with 5.22% (inactive). Then `CC(C)c1ccc(CN(C(=O)/C=C/c2ccco2)C2CCS(=O)(=O)C2)cc1` (stereo not drawn), with 30.9% (inactive); and `Cc1ccc(N2C(=O)c3n[nH]c(C)c3C2c2ccco2)cc1` (stereo not drawn), with -7.3% (inactive) and 4.08% (inactive); and `O=C1NC(=O)C(=CC=Cc2ccccc2)S1`, with 2.69% (inactive).

On to `COc1ccc2[nH]c(C(=O)Nc3cccc(C)n3)cc2c1`, for which the inhibition is -5.53% (inactive).

As for `CCOc1cc(C#N)ccc1OCC(=O)N1CCN(C(=O)c2cccs2)CC1`, the inhibition is -1.5% (inactive). Then `Cc1cccc(C)c1OCC(=O)NCC1CCCO1` (stereo not drawn), with -4.95% (inactive); and `CCOCCCNC(=O)/C=C1\Sc2ccccc2N(Cc2ccccc2F)C1=O`, with -8.36% (inactive); and `CCOC(=O)c1ccccc1NS(=O)(=O)c1ccc(S(=O)(=O)N2CCCC2)cc1`, with 2.58% (inactive). Regarding `O=C(NNC(=O)c1cccc(-n2cccc2)c1)c1ccc(F)cc1`, the inhibition was 16% (inactive). Then `Cc1ccc(C)c(NC(=O)CN(C)C(=O)c2cccc(N3C(=O)CCC3=O)c2)c1`, with -0.71% (inactive); and `CN(CC(=O)Nc1cccc(F)c1)C(=O)c1ccc(C(=O)c2ccccc2)cc1`, with 0.25% (inactive). Then `Cc1ccc(C)c(NC(=O)CN(C)C(=O)c2cccc(S(=O)(=O)N(C)C)c2)c1`, with 5.71% (inactive); and `O=C(NNC(=O)c1cccc(-n2cccc2)c1)c1ccccc1`, with 7.05% (inactive); and `COc1ccc(NC(=O)CN(C)C(=O)c2ccc3ccccc3c2)cc1`, with 7.66% (inactive). Then `CN(CC(=O)Nc1cccc(F)c1)C(=O)c1cccc(N2C(=O)CCC2=O)c1`, with -2.88% (inactive). With `COc1ccc(NC(=O)CN(C)C(=O)c2cccc(Oc3ccccc3)c2)cc1`, the inhibition is -4.86% (inactive).

As for `O=C(CCCCn1ccc(=O)[nH]c1=O)Nc1ccc(O)c(C(=O)O)c1`, the inhibition is -11.5% (inactive). Then `Cc1ccsc1-c1nc(CN(C)C(C2CC2)C2CC2)c(C)o1`, with 4.23% (inactive); and `COc1cc2c(cc1OC)CN(Cc1nc3ccsc3c(=O)[nH]1)CC2`, with 7.56% (inactive). Then `COc1ccc(N2CCN(Cc3nc4c(c(=O)[nH]c(=O)n4C)n3CC(C)=O)CC2)cc1`, with 8.98% (inactive).

As for `Cc1ccc(SCC(=O)Nc2ccc(N3CCOCC3)cc2)cc1C`, the inhibition was -8.83% (inactive).

Turning to `COc1ccc(NC(=O)NNS(=O)(=O)c2ccc(OC)c(OC)c2)c(OC)c1`, the inhibition is 5.71% (inactive). Then `O=C(Nc1ccc(S(=O)(=O)N2CCCCC2)cc1)c1ccccc1Cl`, with 0.17% (inactive). For `Cc1ccc(CSCC(=O)NCc2ccc3c(c2)OCO3)cc1`, the inhibition is 14.3% (inactive).

Regarding `COc1cc2c(cc1OC)CN(C(=O)c1cccc(S(=O)(=O)N3CCc4ccccc43)c1)CC2`, the inhibition is 8.84% (inactive). Then `CCN(CC(=O)Nc1c(F)cccc1F)C(=O)c1cccc(-n2cnnn2)c1`, with -3.65% (inactive). Then `Cc1cccc(NC(=O)CNC(=O)c2ccc3nc[nH]c3c2)c1C`, with 9.97% (inactive); and `CCN(CC(=O)Nc1ccc(NC(C)=O)cc1)C(=O)c1cccc(-n2cccc2)c1`, with 16.2% (inactive); and `CN(CC(=O)Nc1ccccc1Cl)C(=O)c1cccc(-n2cccc2)c1`, with -0.39% (inactive). Then `Cc1ccc(NC(=O)CN(C)C(=O)c2cccc(Br)c2)cc1`, with -1.1% (inactive); and `Cc1cccc(C)c1NC(=O)CN(C)C(=O)c1cccc(-n2cccc2)c1`, with 9.97% (inactive); and `CN(CC(=O)Nc1ccccc1C(F)(F)F)C(=O)c1cccc(-n2cccc2)c1`, with 6.51% (inactive). Turning to `O=C(CNC(=O)c1cccc(-n2cccc2)c1)Nc1ccccc1Br`, the inhibition is 4.99% (inactive). Then `O=C(CCNS(=O)(=O)c1ccc(F)cc1)N1CCN(c2ncccn2)CC1`, with -6.24% (inactive); and `Cc1oc2cc3oc(=O)c(CCC(=O)NCCC(=O)O)c(C)c3cc2c1C`, with 2.04% (inactive); and `O=C(O)c1cccc2c1C(=O)c1cc([N+](=O)[O-])cc([N+](=O)[O-])c1-2`, with 6.48% (inactive). Then `COc1ccc(C2c3ccsc3CCN2C(=O)NC(C)(C)C)cc1` (stereo not drawn), with -4.12% (inactive); and `COCCN(C(=O)COC(=O)CCOc1ccccc1)c1c(N)n(Cc2ccccc2)c(=O)[nH]c1=O`, with 0.29% (inactive).
